Bioassay records: PubChem BioAssay, Broad Institute
aSyn 5UTR act = Activators via SNCA 5'UTR binding, MLPCN; alpha-synuclein 5'UTR reporter, activators screen; actives 7.1% (n = 300,000); AID 1814, 2009; activity score, % (tested at 7.5 µM), hits read low; in the data active = activity score below about -60%
* = called active by the depositor. Only a sample is shown.

SMILES | aSyn 5UTR act
COc1cccc2sc3ccc(C#Cc4ccc(N)cc4)cc3c(=O)c12 | -111*
Cc1nc2ccc(NC(=O)c3ccc([N+](=O)[O-])cc3)cc2[nH]1 | -106*
O=Cc1c(-c2ccc(Cl)cc2)oc2ccc(O)cc12 | -118*
COc1ccc(C(=O)CN2C(=O)c3ccccc3S2(=O)=O)cc1 | 101
Fc1ccc(-c2nnn(Cc3ccccc3Cl)n2)cc1 | -69*
CCOc1cc(CNc2ccc3c(c2)CCC3)ccc1OC | -163*
Cn1ccsc1=NC(=O)c1cccc(OC(F)F)c1 | -128*
Cc1ncc(/C=C2\C(=O)Nc3ccccc32)[nH]1 | -104*
Cc1ccc(NC(=O)Nc2nnc(-c3ccccc3)o2)cc1 | -75*
C=CCSc1nnc(NC(=O)c2ccc(Cl)nc2)s1 | -77*
Cc1ccc(NC(=O)Nc2cccc([N+](=O)[O-])c2)cc1F | -87*
Cc1ccc(/C=N/NC(=O)c2n[nH]c3c2CCCC3)cc1 | 77
[O-]/[N+](=C/c1ccc(F)cc1)c1ccc(Cl)cc1 | -177*
CSc1nc2ccc(NC(=O)C3CCCO3)cc2s1 (stereo not given) | -125*
Cn1cccc1C(=O)C(=O)Nc1ccccc1 | -112*
COc1ccc(OCc2cc(C(=O)NC(C)Cc3cnccn3)no2)c(Cl)c1 (stereo not given) | -144*
COc1ccc(-c2nnc(NC(=O)c3ccc(S(=O)(=O)N4CCCc5ccccc54)cc3)o2)cc1 | 69
Cn1cccc1C(=O)C(=O)Nc1cccc(Cl)c1Cl | -148*
O=C1CN(c2nc(-c3cccnc3)nc3scc(-c4ccccc4)c23)CCN1 | -90*
CCN(CC)C(=O)CCc1nnc(Cc2cccc(C(F)(F)F)c2)o1 | -177*
C=CCSc1ncc(-c2ccccc2)cn1 | -160*
CCOc1ccc2oc(C(=O)NC(C)(C)CC)c(C)c2c1 | -118*
CCn1c(NC(=O)c2cccs2)nc2ccccc21 | -89*
COc1cc2sc3ccc(C#CC4(O)CCCCC4)cc3c(=O)c2cc1OC | -137*
Brc1ccc(-c2ncc3ccccn23)cc1 | -130*
SMILES | aSyn 5UTR act
COc1ccccc1NC(NC(=O)c1ccco1)C(=O)c1ccccc1 (stereo not given) | -85*
CCCn1c(O)c(C=Nc2ccccc2)sc1=S | -86*
Nc1c(Br)cc2oc(-c3ccccc3)nc2c1Br | -179*
CC(=O)NC(c1ccc(C(C)C)cc1)c1ccc2cccnc2c1O (stereo not given) | 67
CC(C)(C)c1ccc(-c2csc(NNC3=NCCCCC3)n2)cc1 | -78*
O=C(NC1CCCCC1)C(=S)NCc1ccccc1 | -71*
CC(C)CC(=O)Nc1ccc(-c2nnn(CC(=O)NCc3ccco3)n2)cc1 | -102*
Fc1ccccc1Nc1n[nH]c(=S)s1 | -64*
O=C1NC2(CCCCC2)C(=O)N1/N=C/c1ccccc1Br | -81*
CCC(=O)c1ccc(OC(=O)N2CCOCC2)cc1 | -70*
CCOC(=O)c1nn(-c2ccc(C)c(C)c2)c(=O)c2c(N)scc12 | 46
O=C(NC(=S)Nc1ccccn1)c1ccc([N+](=O)[O-])cc1 | -119*
CC(=O)Nc1ccc2nc(-c3ccccn3)[nH]c2c1 | -158*
Cc1ccc(-c2nnc(N(C)C(=O)c3cccnc3)s2)cc1 | -76*
COc1cccc(C(=O)O/N=C(\N)c2ccccn2)c1OC | -74*
Cc1ccc(NCCC(=O)c2cccc([N+](=O)[O-])c2)cc1 | -151*
CCOC(=O)c1ccc2nc(NC(C)=O)sc2c1 | -126*
N#Cc1cc2c(nc1SCC(=O)Nc1sc3c(c1C#N)CCC3)CCCCC2 | -122*
Cc1ccc(C)c(-c2csc(Nc3ncccn3)n2)c1 | -66*
CCN(CC)c1ccc2cc(C(N)=O)c(=O)oc2c1 | -98*
O=C(N/N=C/c1cn(Cc2cccc(F)c2)c2ccccc12)c1cc(O)cc(O)c1 | 59
Cc1ccc(/C(N)=N/OC(=O)CCC2CCCC2)cc1 | -85*
O=C(Nc1nc(-c2nc3ccccc3s2)cs1)c1ccco1 | -161*
Cc1ccc(-c2cnn(-c3cccc([N+](=O)[O-])c3)c2N)cc1 | -105*
C/C(=N\N=C(/N)c1nonc1N)c1ccc2c(c1)OCO2 | -110*
SMILES | aSyn 5UTR act
CCS(=O)(=O)N1Cc2ccccc2CC1C(=O)Nc1ncc(C)s1 (stereo not given) | -126*
O=C(Nc1cccc(-c2ccc(N3CCOCC3)nn2)c1)c1ccc([N+](=O)[O-])cc1 | -99*
COc1ccccc1NC(=S)N(Cc1ccco1)Cc1cc2cc(C)c(C)cc2[nH]c1=O | 91
c1ccc(-c2cnc(CSc3nnc4ccccn34)o2)cc1 | -94*
CSc1nc2ccc(NC(=O)NC(=O)c3c(F)cccc3F)cc2s1 | -125*
COc1cc(OC)c(NC(=O)c2ccccc2F)cc1Cl | -122*
COc1ccc(O)c(C(=O)CC(=O)c2ccc(F)cc2)c1 | 73
Cc1ccc(NC(=O)CSCc2ccco2)cc1 | -130*
O=C(NCCC1=CCCCC1)c1cnsn1 | -65*
COc1ccccc1-c1cc(C(=O)N2CCOCC2)no1 | -125*
O=C(CSc1ccc(-c2ccc(-n3cccn3)cc2)nn1)Nc1ccccc1F | -141*
CCC(=O)NC(=S)Nc1ccc(-c2nc3ccc(C)cc3s2)cc1 | -238*
O=C(Nc1ccc(NC(=O)C2CC2)nc1)c1cccs1 | -96*
CC(C)CC(NC(=O)CNC(=O)C1O[C@@H]2OC(C)(C)O[C@@H]2[C@H]2OC(C)(C)O[C@@H]12)C(=O)O (stereo not given in full) | -84*
O=C(c1ccc(-c2nc3ccccc3s2)s1)N1CCOCC1 | 100
CS(=O)(=O)N1CCc2cc(C(=O)Nc3ccccc3Cl)ccc21 | -96*
Cc1ccc2cc(CN(CC3CCCO3)S(=O)(=O)c3ccc4c(c3)OCCO4)c(=O)[nH]c2c1C (stereo not given) | -108*
CC1=NN(c2cccc(C(=O)O)c2)C(=O)/C1=C\C=C/c1ccccc1 | -64*
Cc1cccc(N2CCN(C(=O)NC3CCCCC3)CC2)c1C | -95*
CCc1ccc(/C=C/c2c([N+](=O)[O-])c(=O)n(C)c(=O)n2C)cc1 | -62*
Cc1cc(OCc2cccc(Cl)c2)c(C)cc1CN1CCOCC1 | -65*
CCCCC(=O)Nc1ccc(NC(=O)c2ccco2)cn1 | -75*
O=C(COc1ccc(F)cc1)Nc1nc2c(s1)CCCC2 | -92*
Cc1nc(NCCc2ccc(S(N)(=O)=O)cc2)c2c3c(sc2n1)CCC3 | -116*
O=C(Nc1nccs1)c1cn2ccccc2n1 | 65
SMILES | aSyn 5UTR act
CN1CCN(c2ccc(NC(=O)c3ccc4ccccc4c3)cc2)CC1 | 85
Cc1[nH]n(-c2cccc(Cl)c2)c(=O)c1C=NCC(C)C | -168*
COc1ccc(OCc2cc(C(=O)NCc3nc(C)cs3)no2)c(Cl)c1 | -94*
CC1Cc2cc(-c3csc(N)n3)ccc2O1 (stereo not given) | -95*
N#Cc1c(NC(=O)CCCC(=O)O)sc2c1CCCCC2 | 90
CCc1ccc(-c2csc(NC(=O)COC(=O)CCc3nc4ccccc4s3)n2)cc1 | -109*
COc1cccc(C(=O)Nc2ccc3[nH]ncc3c2)c1 | -76*
Cc1cccc(-n2ncc3c(N(C)Cc4ccccc4)ncnc32)c1 | -169*
COc1ccc(/C(N)=C/C(=O)C(C)(C)C)cc1 | -98*
Cc1noc(C)c1COc1cccc(C(=O)OCC(=O)N2CC(=O)Nc3ccccc32)c1 | 65
O=C(/C=C/c1cccc(Br)c1)c1ccc2c(c1)OCO2 | -72*
